Screening results as filed in PubChem.
MEKK2mut PB1 HTS: signal of MEK5 binding to mutant human MEKK2 PB1 domain; percent response, % at 10 µM; bead flow cytometry, Alexa488-MEK5 binding to MEKK2 mutant; 290,000 tested, 0.35% active; in the data active = percent response above about 24%, passing the limit was not always enough
Pf gamet viab: P. falciparum stage V gametocyte viability inhibition; P. falciparum stage V gametocytes, ATP luminescence, 24 h; inhibition, % at 10.9 µM; 150,000 tested, 0.065% active; AID 743093;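 active = inhibition above the mean plus 3 SD of compounds within the control limits, set per campaign, cut at about 38% in these data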
MEKK3 PB1 HTS: MEKK3-MEK5 PB1 interaction, increase or decrease. Q99759. bead-based flow cytometry, Alexa488-MEK5 binding to MEKK3; actives lie on both sides; 0 = blocked by unlabeled MEK5, 100 = vehicle. binding response (% of control), % at 10 µM. 290,000 tested, 1.4% active. AID 1529;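 active = binding response more than 3 SD above or below the average of its plate-row segment, actives on both sides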;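 also: Alexa488 bead fluorescence after subtracting the streptavidin-only scavenger bead signal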
Target sequence (Q99759 whole entry, looked up): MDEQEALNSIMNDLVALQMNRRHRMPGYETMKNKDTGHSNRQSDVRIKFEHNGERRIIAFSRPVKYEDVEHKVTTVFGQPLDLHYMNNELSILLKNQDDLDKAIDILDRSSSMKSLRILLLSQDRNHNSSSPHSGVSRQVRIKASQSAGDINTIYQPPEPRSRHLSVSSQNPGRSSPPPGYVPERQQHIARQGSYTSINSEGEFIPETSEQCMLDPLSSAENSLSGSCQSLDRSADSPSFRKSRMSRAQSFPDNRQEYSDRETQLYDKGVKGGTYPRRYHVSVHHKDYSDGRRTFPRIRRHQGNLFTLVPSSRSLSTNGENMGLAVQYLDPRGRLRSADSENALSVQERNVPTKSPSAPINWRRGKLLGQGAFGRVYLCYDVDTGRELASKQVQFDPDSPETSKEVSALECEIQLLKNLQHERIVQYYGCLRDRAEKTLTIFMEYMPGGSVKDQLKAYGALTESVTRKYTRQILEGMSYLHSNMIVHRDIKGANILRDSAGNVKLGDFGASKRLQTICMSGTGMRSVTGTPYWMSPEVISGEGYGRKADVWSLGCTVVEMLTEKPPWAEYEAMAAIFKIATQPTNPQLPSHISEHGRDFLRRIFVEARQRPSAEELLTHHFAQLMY
MEKK2wt PB1 HTS: raises or lowers MEK5 binding to wildtype human MEKK2 PB1 domain; bead flow cytometry, Alexa488-MEK5 binding to MEKK2 WT; actives lie on both sides; binding response (% of control), % at 10 µM; 290,000 tested, 1.1% active; in the data active = binding response below about 67% or above about 130%
Arbovirus inh: blocks arbovirus infection | arbovirus infection cell-based antiviral screen | inhibition, % at 10 µM | 200,000 tested, 0.37% active | AID 1251; in the data active = inhibition above about 30%
MEKK2wt confirm: raises or lowers MEK5 binding to wildtype human MEKK2, retest | shares compounds with MEKK3 PB1 HTS | bead flow cytometry, Alexa488-MEK5 binding to MEKK2 WT; actives lie on both sides | binding response (% of control), % at 10 µM | 5,900 tested, 2.4% active | AID 1892; in the data active = binding response below about 16% or above about 210%; inactive = in between
MEKK2mut confirm: signal of MEK5 binding to mutant human MEKK2, retest. shares compounds with MEKK3 PB1 HTS. 5,900 tested, 2% active. AID 1893. bead flow cytometry, Alexa488-MEK5 binding to MEKK2 mutant. percent response, % at 10 µM; in the data active = percent response mostly above about 71%, no sharp cut-off; inactive = mostly below about 38%;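 also: higher means compound restores mutant binding toward wildtype level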
MEKK3-MEK5 inh: confirmation of inhibitors of MEK5 binding to human MEKK3 | shares compounds with MEKK3 PB1 HTS | bead flow cytometry, Alexa488-MEK5 binding to MEKK3; hits give low values | binding response (% of control), % at 10 µM | 5,900 tested, 1.8% active | AID 1894;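 active = binding response below 72% of control, or above a set upper limit, though filed actives all read lower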;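 also: lower values mean stronger disruption of MEK5 binding to MEKK3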
Of the large screens only hits and unclear results are named; the others gave an inactive call (follow-up assays come after a bar, where shown); [ ] = remark or other dose. This is a sample that favours compounds with a hit; in the whole collection about 2.4% have one here.

CCOC(=O)N1CCN(C(=O)c2cn(CC)c3ccc(S(=O)(=O)N4CCOCC4)cc3c2=O)CC1	none (no result: Pf gamet viab, Arbovirus inh)
COc1ccc(/C=N/Nc2cc(N3CCCC3)nc(N3CCCC3)n2)cc1	MEKK3 PB1 HTS 130, MEKK2wt PB1 HTS 142 (no result: Pf gamet viab) | MEKK2wt confirm inactive | MEKK2mut confirm inactive | MEKK3-MEK5 inh inactive
COc1ccc(C(=O)C2CCCN(C(=O)c3cccc(N4CCCC4=O)c3)C2)cc1OC (centres undefined)	none (no result: Pf gamet viab, Arbovirus inh)
CCCCCCCC(=O)NC1=NC(=O)C(C)(C)S1	none (no result: Arbovirus inh)
c1cnc(N2CCN(c3cnccn3)CC2)nc1	none
CC(NC(=O)c1cccs1)c1nnc(SCc2ccc(Cl)cc2Cl)n1C (centres undefined)	Arbovirus inh 77
N=c1n(CCN2CCCCC2)c2ccccc2n1CC(=O)c1ccc(Cl)c(Cl)c1	MEKK2wt PB1 HTS 173 (no result: Arbovirus inh) | MEKK2wt confirm inactive | MEKK2mut confirm inactive | MEKK3-MEK5 inh inactive
CN(C)C(=O)c1ccc(N/C=C(\C=O)c2nc3ccccc3o2)cc1	none
Nc1nn(-c2ccccc2)c(N)c1N=Nc1ccccc1	none (no result: Pf gamet viab)
C(=C\c1nc(N2CCCCCC2)c2ccccc2n1)/c1ccccc1	MEKK2wt PB1 HTS 144 (no result: Pf gamet viab) | MEKK2wt confirm inactive | MEKK2mut confirm inactive | MEKK3-MEK5 inh inactive
CN1c2ccccc2-c2nc3ccccc3n2C1c1cccs1 (centres undefined)	MEKK3 PB1 HTS 181 | MEKK2wt confirm inactive | MEKK2mut confirm inactive | MEKK3-MEK5 inh inactive
OCCN(CC(O)Cn1ccc2ccccc21)CC(O)Cn1ccc2ccccc21 (centres undefined)	none (no result: MEKK2mut PB1 HTS, MEKK3 PB1 HTS, MEKK2wt PB1 HTS)
COc1ccccc1CN1CC(C(=O)NC2CCOCC2)CCC1=O (centres undefined)	none (no result: Pf gamet viab, Arbovirus inh)
C=CCN1c2ccccc2[C@]23C[C@@H](C(=O)OC)N=C2NC(C(=O)OC)=C(C(=O)OC)[C@H]13	MEKK2wt PB1 HTS 150.0 (no result: Pf gamet viab, Arbovirus inh) | MEKK2wt confirm inactive | MEKK2mut confirm inactive | MEKK3-MEK5 inh inactive
O=C(c1ccc(S(=O)(=O)N2CCCC2)cc1)N1CCCc2ccccc21	MEKK2mut PB1 HTS 27 | MEKK2wt confirm inactive | MEKK2mut confirm inactive | MEKK3-MEK5 inh inactive
Cc1ccc2c(c1)N(C(=O)CCC(=O)NCCN1CCOCC1)CC(C)O2 (centres undefined)	none (no result: Pf gamet viab, Arbovirus inh)
COc1ccc(C(=O)Nc2ccnn2C2CCN(C(=O)c3cccnc3)CC2)cc1	none (no result: Pf gamet viab, Arbovirus inh)
Cc1cccc(C(=O)N2CCc3cc(-c4csc(NC(=O)CN5CCCC5)n4)ccc32)c1	MEKK2mut PB1 HTS 25.0 (no result: Pf gamet viab, Arbovirus inh)
Cc1cc2ncn(CCC(=O)NC(C)(C)C)c2cc1C	MEKK3 PB1 HTS 3.0[inhibitor], MEKK2wt PB1 HTS 4.0[inhibitor] | MEKK2wt confirm inactive | MEKK2mut confirm inactive | MEKK3-MEK5 inh inactive
COc1ccccc1Cn1c(/C=C/c2ccccc2)nc2ccccc21	none
COc1cc(CN2CCCC(C(=O)N3CCc4ccccc4C3)C2)cc(OC)c1OC (centres undefined)	none (no result: Pf gamet viab, Arbovirus inh)
COc1ccc2c(c1)c(/C=N/Nc1nc3ccccc3[nH]1)c(C)n2C	MEKK2mut PB1 HTS 51, MEKK2wt PB1 HTS 164 (no result: Arbovirus inh) | MEKK2wt confirm inactive | MEKK2mut confirm inactive | MEKK3-MEK5 inh inactive
O=C(CCSCc1ccc(Cl)cc1)NCCc1ccccc1	MEKK3 PB1 HTS 142 | MEKK2wt confirm inactive | MEKK2mut confirm inactive | MEKK3-MEK5 inh inactive
COc1ccc(C(=NNc2ccccc2C(=O)O)c2ccc(OC)cc2)cc1	Pf gamet viab 53, MEKK3 PB1 HTS 150 | MEKK2wt confirm inactive | MEKK2mut confirm inactive | MEKK3-MEK5 inh inactive
Cc1nnc(SC(C)C(=O)Nc2ncc(Cl)cc2Cl)n1Cc1ccccc1 (centres undefined)	none (no result: Pf gamet viab)
C=CCN(CC(=O)Nc1c(C)cccc1CC)C(=O)SCCC	MEKK3 PB1 HTS 81[inhibitor] (no result: Pf gamet viab) | MEKK2wt confirm inactive | MEKK2mut confirm inactive | MEKK3-MEK5 inh inactive
CN1CCc2c(sc3nc(SCC(=O)NCc4ccco4)n(-c4ccccc4)c(=O)c23)C1	none (no result: Pf gamet viab, Arbovirus inh)
O=C(Nc1cc(C(F)(F)F)cc(C(F)(F)F)c1)Nc1cnn(-c2ccc([N+](=O)[O-])cc2)c1C(F)(F)F	none (no result: Arbovirus inh)
CCOC(=O)c1c(NC(=O)Cc2ccccc2)sc2c1CC(C)(C)NC2(C)C	none (no result: Pf gamet viab, Arbovirus inh)
CCOC(=O)Cn1nc(C)c(NC(=O)COc2ccc([N+](=O)[O-])cc2)c1C	none (no result: Pf gamet viab)
Cc1nn(CC(=O)NCCN2CCCCC2C)c(=O)c2cc(-c3ccccc3)nn12 (centres undefined)	none (no result: Pf gamet viab, Arbovirus inh)
Cc1ccnc(NC(c2cccnc2)c2ccc3cccnc3c2O)c1 (centres undefined)	none
Cc1nn(C)cc1-c1cc(C(=O)O)c2ccccc2n1	MEKK3 PB1 HTS 65[inhibitor], MEKK2wt PB1 HTS 23[inhibitor] | MEKK2wt confirm inactive | MEKK2mut confirm inactive | MEKK3-MEK5 inh inactive
CCNc1nc(N2CCCCC2)nc(-n2nnc(C(=O)OCC)c2C)n1	MEKK3 PB1 HTS 60[inhibitor], MEKK2wt PB1 HTS 61[inhibitor] | MEKK2wt confirm inactive | MEKK2mut confirm inactive | MEKK3-MEK5 inh inactive
CN(C)c1ccc(/C=N\Nc2nc(-c3ccccc3)cc(=O)[nH]2)cc1	MEKK3 PB1 HTS 59[inhibitor] | MEKK2wt confirm inactive | MEKK2mut confirm inactive | MEKK3-MEK5 inh inactive
CCn1c(C(C)NC(=O)c2cccc(C)c2)n[nH]c1=S (centres undefined)	none
COC(=O)c1cc(C(=O)NCc2ccccc2)c(=O)[nH]c1C	MEKK3 PB1 HTS 3.0[inhibitor], MEKK2wt PB1 HTS 3.0[inhibitor] | MEKK2wt confirm inactive | MEKK2mut confirm inactive | MEKK3-MEK5 inh inactive
CC(=O)Oc1ccc(C(=O)Cc2ccc3ccccc3n2)c(O)c1C	MEKK3 PB1 HTS 135.0 (no result: Pf gamet viab) | MEKK2wt confirm inactive | MEKK2mut confirm inactive | MEKK3-MEK5 inh inactive
CCOC(=O)C1=C(CC)OC(N)=C(C#N)C1c1cccs1 (centres undefined)	MEKK3 PB1 HTS 74[inhibitor] (no result: Pf gamet viab) | MEKK2wt confirm inactive | MEKK2mut confirm inactive | MEKK3-MEK5 inh inactive
CCCCc1nnc(NC(=O)C2CC(=O)N(c3ccc4c(c3)OCCO4)C2)s1 (centres undefined)	none
CSc1ccc(-c2sc(Nc3ccccc3)n[n+]2-c2ccccc2)cc1	MEKK2wt PB1 HTS 148 (no result: Pf gamet viab, Arbovirus inh) | MEKK2wt confirm inactive | MEKK2mut confirm inactive | MEKK3-MEK5 inh inactive
COCCC(=O)N1CCC(Oc2ccc(C(=O)NCCc3cnn(C)c3)cc2)CC1	none (no result: Pf gamet viab, Arbovirus inh)
COc1ccc2ccccc2c1/C=N/NC(=S)Nc1cc(S(=O)(=O)N2CCOCC2)ccc1N1CCOCC1	MEKK3 PB1 HTS 133 | MEKK2wt confirm inactive | MEKK2mut confirm inactive | MEKK3-MEK5 inh inactive
Cc1cccc2sc(NC(=O)CN3C(=O)C4CC=CCC4C3=O)nc12 (centres undefined)	MEKK3 PB1 HTS 148 | MEKK2wt confirm inactive | MEKK2mut confirm inactive | MEKK3-MEK5 inh inactive
CCCc1nn2c(=O)cc(CSCC(=O)Nc3ccc(C)cc3)nc2s1	none (no result: Pf gamet viab, Arbovirus inh)
